Test results from PubChem BioAssay.
Potency and affinity values are given separately. Calls of active or inactive are those of the source. No rule for the calls is given here.

The compounds below were run against Plasmodium falciparum protein kinase 6 (PK6, PF3D7_1337100) (UniProt Q8IDW1) (assay: PfPK6 kinase inhibitors, biochemical, TCAMS library (AID 1159586)). Conditions: recombinant PfPK6, Kinase-Glo ATP depletion luminescence.
Sequence of Plasmodium falciparum protein kinase 6 (PK6, PF3D7_1337100) (Q8IDW1 1-305): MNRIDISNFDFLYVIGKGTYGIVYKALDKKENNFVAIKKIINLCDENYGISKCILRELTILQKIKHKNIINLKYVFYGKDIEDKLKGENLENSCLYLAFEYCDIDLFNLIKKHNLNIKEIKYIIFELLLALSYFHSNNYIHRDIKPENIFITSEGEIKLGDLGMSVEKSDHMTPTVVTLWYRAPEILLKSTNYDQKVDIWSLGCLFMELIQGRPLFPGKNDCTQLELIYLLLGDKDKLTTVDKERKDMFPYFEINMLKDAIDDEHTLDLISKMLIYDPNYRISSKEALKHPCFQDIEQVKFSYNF

outcome, inactive:
Cc1ccccc1Nc1cc(Nc2ccccc2C)c2ccccc2n1
CCC[C@@H]([C@@H](CC1CCCCC1)C(=O)N[C@H](C(=O)Nc1nccs1)C(C)(C)SC)N(O)C=O
CCNc1cc(C(=O)N[C@@H](Cc2ccccc2)[C@H](O)CNC(C)CC(C)C)c(F)c(N2CCCCS2(=O)=O)c1 (stereo not given in full)
CC1SC(=S)NC1C(=O)O (stereo not given)
O=C(Nc1ccc(-c2nc3ccccc3[nH]2)cc1)c1ccc(S(=O)(=O)N2CCc3ccccc32)cc1
C=CCc1c(C(=O)NCC23CC4CC(CC(C4)C2)C3)[nH]c2ccccc2c1=O
COc1ccc2nccc(NN=Cc3cccc(F)c3)c2c1
CN(C)CCC1CCCc2ccc(NC(=O)Nc3cccc(Cl)c3Cl)cc21 (stereo not given)
O=C(Nc1ccc(Cl)c(C(F)(F)F)c1)NC1CCN(CCCCCNC(=O)[C@@H]2C[C@H]2c2ccc(Cl)c(Cl)c2)CC1
CO/C(=C\C=C\c1cc2cc(Cl)c(Cl)cc2[nH]1)C(=O)NC1CCN(CCNc2ccccc2)CC1
O=C(Nc1ccc(-c2cccc(-c3nc4ccccc4[nH]3)c2)cc1)Nc1ccc2c(c1)OCO2
CN1CCN(CC(=O)Nc2ccc(-c3ccc(-c4nc5ccc(C(F)(F)F)cc5[nH]4)cc3)cc2)CC1
O=C(c1cccs1)N1CCN(c2ccc([N+](=O)[O-])c(NC3CC3)c2)CC1
CC(C)(C)c1ccccc1SC1=C(O)CC2(CCNCC2)OC1=O
Cc1cc(C)c(C(=O)Nc2ccc3nc(C)cc(N)c3c2)c(C)c1
